From PubChem BioAssay (NCATS)
“And” between values parts separate entries of the source, which are not always exact repeats. Equal entries are not always repeated. Results filed as inconclusive are left out. The source made the active and inactive calls. Unless noted, calls follow the shape of the full dose curve.

How the values were obtained:
[1] = target: Glucocorticoid receptor (Homo sapiens) (UniProt P04150); experiment: qHTS assay for small molecule agonists of glucocorticoid receptor signaling (AID 588532; active = well fitted curve in the direction sought with a large enough effect in the signal ratio, with a control signal flat; the % refers to the signal ratio;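 also: 100% = dexamethasone at 0.1 µM and 0% = DMSO only wells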); settings: HeLa MMTV-bla, beta-lactamase ratio, agonist, 18 h; activation: stronger effect = higher value, percent of dexamethasone control, DMSO zero
How it was run: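 Titration series, up to 92 uM, applied to GRE-bla HeLa cells for 18 h at 37 C. Detection by CCF4 FRET substrate after 2 h at RT.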

[2] = target: Peroxisome proliferator-activated receptor gamma (Homo sapiens) (UniProt P37231); experiment: qHTS assay for small molecule agonists of peroxisome proliferator-activated receptor gamma signaling (AID 588536; active = well fitted curve in the direction sought with a large enough effect in the signal ratio, with a control signal flat, not every such curve was filed as active; the % refers to the signal ratio;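 also: 0% = DMSO basal wells and 100% = rosiglitazone at 2 µM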)
How it was run: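 Test agents, titrated, stimulated HEK293 UAS-bla cells overnight (16 h, 37 C). Substrate CCF4 was then added for two hours at room temperature before fluorescence reading.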

[3] = target: Peroxisome proliferator-activated receptor gamma (Homo sapiens) (UniProt P37231); experiment: qHTS assay for small molecule antagonists of peroxisome proliferator-activated receptor gamma signaling (AID 588537; active = well fitted inhibition curve with a large enough effect in the signal ratio, with a control signal flat, not every such curve was filed as active; the % refers to the signal ratio;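 also: reporter cells co-stimulated with 50 nM rosiglitazone agonist during compound treatment; % of control where 0% means no effect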)
How it was run: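 We seeded GeneBLAzer HEK293 reporter cells at 3000 per well, allowed 6-6.5 h attachment at 37 C, then co-treated with test compound titrations and 50 nM rosiglitazone overnight (16 h). Inhibition was quantified from 460/530 nm emission ratios.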

[4] = target: Vitamin D3 receptor (Homo sapiens) (UniProt P11473); experiment: qHTS assay for small molecule antagonists of vitamin D receptor signaling (AID 588541); also: potency is read from the fitted curve at half-maximal effect
How it was run: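 VDR-UAS-bla HEK293T cells (2000/well, 2% charcoal-stripped FBS) were treated with titrated compounds plus 1-alpha,25-dihydroxyvitamin D3 (50 nM or 3 nM final) for 16 h at 37 C. CCF4 beta-lactamase fluorescence was read; Hill fits gave IC50.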

[5] = target: Retinoic acid receptor RXR-alpha (Homo sapiens) (UniProt P19793); experiment: qHTS assay for small molecule agonists of retinoid X receptor alpha signaling (AID 588544); also: potency is read from the fitted curve at half-maximal effect;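 as to activation: 0% = DMSO basal wells and 100% = reference agonist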
[6] = target: Thyroid hormone receptor beta (Homo sapiens) (UniProt P10828); experiment: qHTS assay for small molecule agonists of thyroid hormone receptor beta signaling (AID 588545);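 also: 0% = DMSO only and 100% = 10 nM T3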
How it was run: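 TR-UAS-bla-GripTite HEK 293 cells in medium with 2% charcoal/dextran FBS, 0.1 mM NEAA and 1 mM sodium pyruvate were treated with titrated compounds for 18 hrs at 37 C. Beta-lactamase reporter was read with CCF4 dye (ex 405, em 460/530 nm); EC50 from Hill fits.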

[7] = qHTS assay for small molecule antagonists of retinoid X receptor alpha signaling (AID 588546; active = well fitted inhibition curve with a large enough effect in the signal ratio, with a control signal flat, not every such curve was filed as active; the % refers to the signal ratio; also: potency is read from the fitted curve at half-maximal effect;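 as to max response: cells stimulated with 9-cis-retinoic acid as agonist; % is scaled to controls: 0 for no effect and ±100 for the full control effect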); settings: HEK293T RXRa-UAS-bla, beta-lactamase ratio, antagonist mode; measured here: W530 green channel, cytotoxicity proxy
How it was run: (§1)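 Beta-lactamase reporter inhibition, read as CCF4 fluorescence ratio (ex 405, em 460/530 nm) after 2 h at RT. HEK293T UAS-bla cells, 2500/well, were stimulated with 9-cis-RA at 500 or 100 nM final alongside test compound for 18 h at 37 C.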

[8] = target: Retinoic acid receptor RXR-alpha (Homo sapiens) (UniProt P19793); experiment: as above; settings: HEK293T RXRa-UAS-bla, beta-lactamase ratio, antagonist mode
How it was run: as §1

[9] = qHTS assay for small molecule activators of the p53 signaling pathway (AID 651743; active = well fitted activation curve with a large enough effect in the signal ratio, not every such curve was filed as active; the % refers to the signal ratio; also: series mostly up to about 92 µM; % of control where 0% means no effect); settings: HCT-116 p53RE-bla, beta-lactamase FRET ratio, 16 h; activation: stronger effect = higher value
How it was run: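 Cell-based beta-lactamase reporter (p53 response elements, HCT-116 background). After a 5-hour preincubation, cells received compound for 16 hours at 37 C; substrate development ran 2 hours at room temperature.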

[10] = qHTS assay for environmental chemicals that activate the Aryl hydrocarbon Receptor (AhR) signaling pathway (AID 651777; active = well fitted curve in the direction sought with a large enough effect; an effect the other way counts as inactive or inconclusive; also: % of control where 0% means no effect; nearly all actives have a fitted effect of over 15% in size); settings: 1A2-DRE human hepatoma cells, luciferase, 24 h; activation: stronger effect = higher value
How it was run: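 Measured luciferase activity, read 30 min after One-Glo addition at room temperature, from human hepatoma cells bearing a dioxin response element–CYP1A2 promoter reporter and exposed to compound for 24 hr at 37 C.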

[11] = target: Peroxisome proliferator-activated receptor alpha (Homo sapiens) (UniProt Q07869); experiment: qHTS assay for small molecule agonists of the peroxisome proliferator-activated receptor alpha (PPARalpha) signaling pathway (AID 651778; active = well fitted curve in the direction sought with a large enough effect; an effect the other way counts as inactive or inconclusive; also: % of control where 0% means no effect); settings: PathHunter PPARalpha complementation, chemiluminescence, 6 h; max response: stronger effect = higher value
How it was run: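 Cells plated at 2,000/well and held overnight at 37 C, 5% CO2, then compound added by pin tool for 6 hr; after PathHunter detection reagent and 60 min at room temperature, chemiluminescence from enzyme complementation was read.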

[12] = qHTS assay for small molecule agonists of the antioxidant response element (ARE) signaling pathway measured by Nrf2-dependant transcriptional activity (AID 720636; active = well fitted curve in the direction sought with a large enough effect in the repeat runs; an effect the other way counts as inactive or inconclusive; also: potency is read from the fitted curve at half-maximal effect;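 as to activation: HepG2 cells with an ARE-driven luciferase reporter; % of control where 0% means no effect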)
How it was run: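 In HepG2 cells engineered with an Nrf2-responsive luciferase gene, ARE induction was quantified as luminescence after 16 hr compound treatment at 37 C.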

[13] = qHTS assay for small molecule agonists of the antioxidant response element (ARE) signaling pathway measured by Nrf2-dependant transcriptional activity - cell viability counter screen (AID 720653; active = well fitted curve in the direction sought with a large enough effect in the repeat runs; an effect the other way counts as inactive or inconclusive; also: % is scaled to controls: 0 for no effect and ±100 for the full control effect); settings: ARE-bla HepG2 viability, CellTiter-Glo ATP luminescence, 16 h; max response: stronger effect = lower value
How it was run: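 ARE-bla HepG2 cells (2,000/well) rested 5 hrs at 37C/5% CO2, then exposed to compounds in DMSO for 16 hrs. Viability was read in the same wells as intracellular ATP by luminescence, 30 min at room temperature after reagent addition.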

[14] = qHTS assay for cell viability of HEK293 cells (AID 743288; active = well fitted curve in the direction sought with a large enough effect; an effect the other way counts as inactive or inconclusive; also: % is scaled to controls: 0 for no effect and ±100 for the full control effect; nearly all actives have a fitted effect of over 50% in size); settings: ATP luminescence (CellTiter-Glo), 18 h; max response: stronger effect = lower value
How it was run: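 Parental HEK293 cells, 2,000 per well, preincubated at least 5 h at 37 C, then exposed to compounds in DMSO for 18 h at 37 C. Viability by CellTiter-Glo ATP luminescence after 30 min at room temperature.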

[15] = qHTS assay for cell viability of the p53RE-bla HCT-116 cell line (AID 743292; active = well fitted curve in the direction sought with a large enough effect; an effect the other way counts as inactive or inconclusive; also: % is scaled to controls: 0 for no effect and ±100 for the full control effect; nearly all actives have a fitted effect of over 55% in size)
How it was run: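 Intracellular ATP of p53RE-bla HCT-116 cells measured by luciferase luminescence following 16 h compound incubation at 37 C; DMSO-only wells served as vehicle controls.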

[16] = target: Nuclear receptor subfamily 1 group I member 2 (Rattus norvegicus) (UniProt Q9R1A7); experiment: qHTS assay for small molecule activators of the rat pregnane X receptor (rPXR) signaling pathway (AID 651751; call rule not given here; also: 0% is about no effect); settings: rPXR reporter cells, luciferase (One-Glo), 24 h
[17] = qHTS assay for small molecule antagonists of peroxisome proliferator-activated receptor delta signaling (AID 588535; active = well fitted inhibition curve with a large enough effect in the signal ratio, with a control signal flat, not every such curve was filed as active; the % refers to the signal ratio;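 as to max response: cells co-treated with a PPAR-delta agonist as stimulator during compound exposure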); settings: HEK293T PPARd-UAS-bla, beta-lactamase FRET ratio, 18 h; 460 nm channel
How it was run: (§2)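 Reporter: UAS-bla under PPAR-delta response element, HEK293T host. Medium: 2% charcoal/dextran FBS. Dosing: titration, 18 hrs, 37 C. Detection: CCF4, 2 hrs RT, 405 ex/460 and 530 em.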

[18] = target: Peroxisome proliferator-activated receptor delta (Homo sapiens) (UniProt Q03181); experiment: as above
How it was run: as §2

[19] = target: Vitamin D3 receptor (Homo sapiens) (UniProt P11473); experiment: qHTS assay for small molecule agonists of vitamin D receptor signaling (AID 588543);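 also: 0% = DMSO basal and 100% = reference agonist control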
How it was run: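 VDR-UAS-bla HEK293T cells, 2000/well, 2% charcoal-stripped FBS; compound titration 16 h at 37 C; CCF4 beta-lactamase ratio read. Normalized to 50 nM 1-alpha,25-dihydroxyvitamin D3 (100%) and DMSO; Hill fit gives EC50, efficacy.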

[20] = target: Peroxisome proliferator-activated receptor delta (Homo sapiens) (UniProt Q03181); experiment: qHTS assay for small molecule agonists of peroxisome proliferator-activated receptor delta signaling (AID 588534);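 also: 0% = DMSO basal wells and 100% = positive control agonist at 10 µM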
How it was run: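 Fluorescence from CCF4 substrate cleavage by beta-lactamase reporter, read 2 hrs at RT, measured agonist activity. Compounds were tested with 18 hrs exposure at 37 C. Concentration-response data fitted to Hill equation.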

Retinoic acid receptor RXR-alpha (Homo sapiens), sequence (P19793 whole entry, looked up): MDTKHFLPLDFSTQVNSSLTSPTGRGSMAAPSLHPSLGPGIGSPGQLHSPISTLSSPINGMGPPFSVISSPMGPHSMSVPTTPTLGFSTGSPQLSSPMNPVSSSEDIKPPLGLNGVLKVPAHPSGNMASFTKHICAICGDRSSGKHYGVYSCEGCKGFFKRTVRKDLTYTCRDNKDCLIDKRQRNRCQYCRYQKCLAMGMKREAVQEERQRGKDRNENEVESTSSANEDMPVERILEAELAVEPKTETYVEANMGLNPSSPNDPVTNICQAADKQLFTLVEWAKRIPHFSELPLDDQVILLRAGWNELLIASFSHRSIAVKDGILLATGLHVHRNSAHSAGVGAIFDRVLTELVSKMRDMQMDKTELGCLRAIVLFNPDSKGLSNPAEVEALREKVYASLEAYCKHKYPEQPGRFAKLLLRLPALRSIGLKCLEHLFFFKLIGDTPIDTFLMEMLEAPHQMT
Peroxisome proliferator-activated receptor gamma (Homo sapiens), sequence (P37231 whole entry, looked up): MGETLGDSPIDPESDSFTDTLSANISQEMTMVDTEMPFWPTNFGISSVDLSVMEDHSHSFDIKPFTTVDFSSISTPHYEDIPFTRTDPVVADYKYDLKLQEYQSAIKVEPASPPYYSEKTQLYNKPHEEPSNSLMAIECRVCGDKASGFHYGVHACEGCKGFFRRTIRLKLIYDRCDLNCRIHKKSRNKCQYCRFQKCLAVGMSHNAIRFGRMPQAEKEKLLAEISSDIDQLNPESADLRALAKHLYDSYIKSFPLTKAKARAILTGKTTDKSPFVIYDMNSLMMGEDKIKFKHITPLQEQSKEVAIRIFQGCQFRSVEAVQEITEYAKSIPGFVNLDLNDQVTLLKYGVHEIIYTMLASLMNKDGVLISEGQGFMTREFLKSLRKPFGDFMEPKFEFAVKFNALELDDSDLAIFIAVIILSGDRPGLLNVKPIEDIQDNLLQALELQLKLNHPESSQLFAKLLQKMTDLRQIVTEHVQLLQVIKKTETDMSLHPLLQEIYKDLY
Peroxisome proliferator-activated receptor delta (Homo sapiens), sequence (Q03181 whole entry, looked up): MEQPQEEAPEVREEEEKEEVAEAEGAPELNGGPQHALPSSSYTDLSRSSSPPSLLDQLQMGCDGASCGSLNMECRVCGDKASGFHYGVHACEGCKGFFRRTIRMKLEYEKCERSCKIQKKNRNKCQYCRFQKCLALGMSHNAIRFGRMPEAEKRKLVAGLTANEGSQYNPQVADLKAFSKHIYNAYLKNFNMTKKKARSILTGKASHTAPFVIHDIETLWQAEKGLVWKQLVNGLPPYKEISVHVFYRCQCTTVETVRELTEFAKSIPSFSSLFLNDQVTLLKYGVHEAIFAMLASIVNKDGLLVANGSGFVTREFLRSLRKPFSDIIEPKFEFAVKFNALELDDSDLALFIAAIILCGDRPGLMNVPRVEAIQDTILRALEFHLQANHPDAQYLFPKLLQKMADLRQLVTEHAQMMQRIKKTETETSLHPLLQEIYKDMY
Glucocorticoid receptor (Homo sapiens), sequence (P04150 whole entry, looked up): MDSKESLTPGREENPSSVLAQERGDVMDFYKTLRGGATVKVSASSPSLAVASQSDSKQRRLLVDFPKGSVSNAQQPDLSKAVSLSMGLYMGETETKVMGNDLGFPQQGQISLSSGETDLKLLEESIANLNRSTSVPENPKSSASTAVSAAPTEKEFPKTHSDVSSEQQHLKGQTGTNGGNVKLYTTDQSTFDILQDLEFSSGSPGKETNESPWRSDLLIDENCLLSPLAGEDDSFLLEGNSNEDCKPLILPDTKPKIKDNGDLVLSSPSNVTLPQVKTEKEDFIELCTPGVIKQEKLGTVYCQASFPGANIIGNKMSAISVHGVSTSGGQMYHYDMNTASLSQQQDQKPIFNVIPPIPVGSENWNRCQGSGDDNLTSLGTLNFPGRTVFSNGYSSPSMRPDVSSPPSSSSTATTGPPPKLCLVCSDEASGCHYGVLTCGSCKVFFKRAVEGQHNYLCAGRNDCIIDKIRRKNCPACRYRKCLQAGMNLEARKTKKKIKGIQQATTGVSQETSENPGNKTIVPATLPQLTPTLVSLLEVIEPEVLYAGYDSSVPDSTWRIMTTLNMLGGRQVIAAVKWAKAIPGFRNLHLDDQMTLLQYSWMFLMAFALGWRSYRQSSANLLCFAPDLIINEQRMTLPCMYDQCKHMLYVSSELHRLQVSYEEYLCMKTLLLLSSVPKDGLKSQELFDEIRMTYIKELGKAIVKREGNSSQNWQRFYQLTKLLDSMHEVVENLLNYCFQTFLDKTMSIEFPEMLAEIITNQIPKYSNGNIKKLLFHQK
Vitamin D3 receptor (Homo sapiens), sequence (P11473 whole entry, looked up): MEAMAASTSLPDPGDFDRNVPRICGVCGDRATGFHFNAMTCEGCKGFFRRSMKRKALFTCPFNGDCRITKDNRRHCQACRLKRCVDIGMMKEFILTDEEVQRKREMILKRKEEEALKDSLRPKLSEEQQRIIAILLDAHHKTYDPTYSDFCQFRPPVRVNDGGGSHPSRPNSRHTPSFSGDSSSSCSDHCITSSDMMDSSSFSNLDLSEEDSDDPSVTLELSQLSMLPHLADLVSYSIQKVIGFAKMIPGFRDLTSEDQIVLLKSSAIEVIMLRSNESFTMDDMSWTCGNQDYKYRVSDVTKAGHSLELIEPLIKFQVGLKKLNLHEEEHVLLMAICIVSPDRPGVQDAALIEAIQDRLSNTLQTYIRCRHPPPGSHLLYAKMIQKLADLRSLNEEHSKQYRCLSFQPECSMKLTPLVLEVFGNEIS
Thyroid hormone receptor beta (Homo sapiens), sequence (P10828 whole entry, looked up): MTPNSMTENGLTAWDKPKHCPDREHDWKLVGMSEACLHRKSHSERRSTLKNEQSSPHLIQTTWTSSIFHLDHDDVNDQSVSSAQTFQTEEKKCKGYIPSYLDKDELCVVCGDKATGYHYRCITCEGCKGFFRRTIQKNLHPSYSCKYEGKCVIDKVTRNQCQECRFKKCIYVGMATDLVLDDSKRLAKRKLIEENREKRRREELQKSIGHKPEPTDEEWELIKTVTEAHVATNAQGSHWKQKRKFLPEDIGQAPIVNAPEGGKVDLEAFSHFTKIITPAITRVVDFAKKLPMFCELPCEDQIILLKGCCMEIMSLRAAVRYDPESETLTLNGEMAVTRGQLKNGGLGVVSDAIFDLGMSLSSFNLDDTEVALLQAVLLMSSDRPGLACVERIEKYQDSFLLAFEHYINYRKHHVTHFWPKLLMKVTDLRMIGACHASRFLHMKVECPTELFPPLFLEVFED
Nuclear receptor subfamily 1 group I member 2 (Rattus norvegicus), sequence (Q9R1A7 whole entry, looked up): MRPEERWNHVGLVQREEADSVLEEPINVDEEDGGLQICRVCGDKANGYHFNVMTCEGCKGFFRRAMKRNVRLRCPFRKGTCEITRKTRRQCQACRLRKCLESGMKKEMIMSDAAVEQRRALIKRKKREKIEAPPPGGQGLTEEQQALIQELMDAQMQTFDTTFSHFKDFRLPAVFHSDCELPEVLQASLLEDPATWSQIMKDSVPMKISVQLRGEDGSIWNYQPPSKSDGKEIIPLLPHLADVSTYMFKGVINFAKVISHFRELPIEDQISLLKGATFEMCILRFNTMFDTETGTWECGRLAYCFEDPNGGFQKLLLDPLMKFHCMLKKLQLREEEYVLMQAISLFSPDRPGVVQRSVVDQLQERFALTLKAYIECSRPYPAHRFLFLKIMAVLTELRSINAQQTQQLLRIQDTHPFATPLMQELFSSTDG
Peroxisome proliferator-activated receptor alpha (Homo sapiens), sequence (Q07869 whole entry, looked up): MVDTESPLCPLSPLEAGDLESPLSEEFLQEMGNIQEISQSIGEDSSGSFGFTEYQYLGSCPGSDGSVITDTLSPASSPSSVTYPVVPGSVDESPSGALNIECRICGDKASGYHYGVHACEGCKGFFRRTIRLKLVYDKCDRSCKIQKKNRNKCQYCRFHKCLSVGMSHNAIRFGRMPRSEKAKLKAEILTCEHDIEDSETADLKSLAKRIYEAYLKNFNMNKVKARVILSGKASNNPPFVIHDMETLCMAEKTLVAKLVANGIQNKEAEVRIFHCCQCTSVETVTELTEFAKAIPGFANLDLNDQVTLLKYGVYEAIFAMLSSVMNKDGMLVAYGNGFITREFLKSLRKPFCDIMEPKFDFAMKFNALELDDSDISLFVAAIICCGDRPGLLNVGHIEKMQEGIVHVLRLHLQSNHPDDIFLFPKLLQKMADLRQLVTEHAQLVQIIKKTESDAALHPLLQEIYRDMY

COc1ccc(C(O)(c2cncnc2)C2CC2)cc1 (configuration not stated)
8.99%: max response [7]
inactive: activation [1] -6.63% | Potency [2] | Potency [3] | Potency [4] | Potency [5] | Potency [6] | max response [8] 1.16% | activation [9] -2.74% | activation [10] -0.591% | max response [11] -2.81% | Potency [12] | max response [13] -13.4% | max response [14] -5.84% | Potency [15] | max response [16] 3.59%

O=P(OCC(Br)CBr)(OCC(Br)CBr)OCC(Br)CBr (configuration not stated)
inactive: Potency [18] | Potency [6] | activation [9] 10.6% | max response [11] -0.385% | Potency [12] | max response [13] -25.3% | Potency [15] | max response [16] 0.175%
-17.7%: max response [17]

CC(=O)[C@H]1[C@H](C#N)C[C@H]2[C@@H]3CC=C4C[C@@H](O)CC[C@]4(C)[C@H]3CC[C@@]21C
inactive: outcome [19]

O=C(O)C(F)(F)C(F)(F)C(F)(F)C(F)(F)C(F)(F)F
-15.9%: max response [17]
inactive: activation [1] 4.09% | outcome [20] | Potency [18] | Potency [2] | Potency [3] | Potency [4] | outcome [19] | Potency [5] | Potency [6] | max response [8] -23% | activation [9] -4.82% | activation [10] 0.455% | max response [11] 4.72% | max response [14] -9.96% | Potency [15] | max response [16] 2.05%
3.1%: max response [7]

CCC/C(=N\OCC)C1=C(O)CC(CC(C)SCC)CC1=O (configuration not stated)
-1.11%: max response [7]
inactive: activation [1] -6.86% | outcome [20] | Potency [18] | Potency [2] | Potency [3] | Potency [4] | outcome [19] | Potency [5] | Potency [6] | max response [8] -23% | activation [9] -6.84% | activation [10] 1.24% | max response [11] 0.062% | Potency [12] | max response [13] -2.32% | max response [14] -13.8% | Potency [15] | max response [16] 0.0341%
-49.6%: max response [17]

Clc1ccc([C@@]2(Cn3cncn3)C[C@@H](Br)CO2)c(Cl)c1
-0.908%: max response [17]
inactive: activation [1] -12.1% | outcome [20] | Potency [18] | Potency [2] | Potency [3] | Potency [4] | outcome [19] | Potency [6] | max response [8] -32.6% | activation [9] -2.11% | activation [10] 1.89% | max response [11] -2.47% | Potency [12] | max response [13] 2.35% | Potency [15]
-15.6%: max response [7]

Clc1ccc([C@@]2(Cn3cncn3)C[C@H](Br)CO2)c(Cl)c1
active: Potency [5] 14.1 µM
inactive: activation [1] 2.56% | Potency [2] | Potency [6] | max response [8] -7.83% | activation [9] 0.484% | max response [11] 0.534% | Potency [12] | max response [13] -1.58% | max response [14] -14.4% | Potency [15]
-6.47%: max response [7]

CCOP(=S)(NC(C)C)Oc1ccccc1C(=O)OC(C)C (configuration not stated)
-9.07%: max response [7]
inactive: activation [1] -0.106% | outcome [20] | Potency [18] | Potency [2] | Potency [3] | Potency [4] | outcome [19] | Potency [6] | max response [8] -31.4% | activation [9] 2.9% | max response [11] -0.429% | Potency [12] | max response [13] -14.9% | max response [14] -18.9% | Potency [15]
-3.59%: max response [17]

C=CC(=O)OCC(CO)(COC(=O)C=C)COC(=O)C=C
inactive: outcome [19] | max response [13] -24.9%
-17.9%: max response [7]
active: Potency [4] 7.08 µM | Potency [8] 5.62 µM | Potency [12] 16.8 µM and 12.2 µM

CC(Oc1ccc(Cl)cc1Cl)C(=O)O (configuration not stated)
inactive: Potency [3] | Potency [4] | outcome [19] | Potency [5] | Potency [6] | max response [8] 1.72% | max response [11] 0.174% | Potency [12] | max response [13] 8.84% | max response [14] -4.02% | Potency [15] | max response [16] -2.29%
2.43%: max response [7]

CN(C)P(=O)(N(C)C)N(C)C
-10.5%: max response [7]
-0.709%: max response [17]
inactive: outcome [20] | Potency [18] | Potency [2] | Potency [3] | Potency [4] | outcome [19] | Potency [5] | Potency [6] | max response [8] -0.0212% | activation [9] -2.55% | activation [10] 0.845% | max response [11] 0.0783% | Potency [12] | max response [13] -5.07% | max response [14] 0.472% | Potency [15] | max response [16] -0.946%

COC(=O)c1sccc1S(=O)(=O)NC(=O)Nc1nc(C)nc(OC)n1
-1.17%: max response [7]
inactive: activation [1] -2.71% | outcome [20] | Potency [18] | Potency [2] | Potency [3] | Potency [4] | outcome [19] | Potency [5] | Potency [6] | max response [8] -14.7% | activation [9] -3.25% | activation [10] 0.948% | max response [11] -0.482% | Potency [12] | max response [13] 2.61% | max response [14] -12% | Potency [15] | max response [16] 3.77%
-31.9%: max response [17]

CN(C)c1nc(=O)n(C2CCCCC2)c(=O)n1C
-2.46%: max response [7]
12.4%: max response [17]
inactive: Potency [18] | Potency [2] | Potency [3] | Potency [4] | Potency [5] | Potency [6] | max response [8] -11.2% | activation [10] 0.25% | max response [11] 0.605% | Potency [12] | max response [13] 8.36% | max response [14] -6.56% | Potency [15] | max response [16] 1.22%

CSC(=O)c1c(C(F)F)nc(C(F)(F)F)c(C(=O)SC)c1CC(C)C
-14.1%: max response [7]
97.5%: max response [17]
inactive: activation [1] -2.18% | outcome [20] | Potency [18] | Potency [2] | Potency [3] | Potency [4] | outcome [19] | Potency [6] | max response [8] -15.4% | activation [9] -0.469% | activation [10] 1.06% | max response [11] 6.5% | Potency [12] | max response [13] -2.65% | max response [14] -16.9% | Potency [15]
